From PubChem BioAssay
Several values for one entry are separate records, joined by “and”; a condition that tells them apart may be missing. Equal entries are not always repeated. Activity calls are given as the source filed them. Unless noted, no rule for the calls is given here.

Legend:
[1] = test system: Wnt5a (protein binding on small-molecule microarray); experiment: small molecules binding Wnt5a protein – biophysical, small-molecule microarray, 635/667 nm fluorescence, primary screen (AID 1142); conditions: 635 nm fluorescence, higher = more signal;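 also: fluorescence read at 667 nm with signal to noise per printed feature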
[2] = ATP-based viability of Huh7 replicon cells – cell-based, CellTiter-Glo luminescence, basal, 48 h, cytotoxicity control for HCV replication inhibitor project, primary screen (AID 1143); conditions: higher = more signal, called active from +8 up or from −8 down;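 also: Huh7 hepatoma cells carrying a hepatitis C replication reporter with no stimulus; test concentration not given here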
[3] = Pseudomonas biofilm growth suppression – PAO1 strain, BacTiter-Glo luminescence, LB-PBS, primary screen (AID 1144); conditions: P. aeruginosa PAO1 biofilm, 12 h, higher = more signal
[4] = basal CRE-LacZ reporter activity in PC12 – cell-based, unstimulated, primary screen (AID 1145); conditions: no forskolin, luminescence, 4.5 h, higher = more signal, called active from +8 up or from −8 down
[5] = forskolin-driven CRE-LacZ activity in PC12 – cell-based, CRE-LacZ reporter, forskolin-stimulated, primary screen (AID 1146); conditions: luminescence, 4.5 h, higher = more signal, called active from +8 up or from −8 down;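 also: PC12 cells with 6xCRE LacZ reporter stimulated by forskolin 10 µM; beta-galactosidase reporter signal reflecting CREB driven transcription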
[6] = molecular target: Streptavidin (Streptomyces avidinii) (UniProt P22629); experiment: compounds binding control protein streptavidin – biophysical, small-molecule microarray, 635/667 nm fluorescence, artefact control for SMM compound annotation, primary screen (AID 1147); conditions: higher = more signal;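 also: signal reflects streptavidin binding to arrayed compounds as a control protein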
[7] = probe aInhba binding on compound microarray – biochemical, small-molecule microarray, 635/667 nm fluorescence, primary screen (AID 1148); conditions: higher = more signal;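 also: score merges 667nm spot fluorescence with signal-to-noise for antibody binding to printed compounds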
Torsin-1A (Homo sapiens) [8] = molecular target: Torsin-1A (Homo sapiens) (UniProt O14656); experiment: TOR1A wild-type binding on microarray – cell lysate, small-molecule microarray, lysate, 635/667 nm, primary screen (AID 1149); conditions: COS7 hTOR1A-WT lysate, 635 nm fluorescence, higher = more signal
Torsin-1A (Homo sapiens) [9] = molecular target: Torsin-1A (Homo sapiens) (UniProt O14656); experiment: torsin A mutant lysate binding on microarrays – cell lysate, small-molecule microarray, COS7 lysate, 635/667 nm fluorescence, primary screen (AID 1150); conditions: COS7 hTOR1A mutant lysate, 635 nm fluorescence, higher = more signal;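 also: score pools 667 nm emission and signal to noise measuring lysate protein binding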
[10] = test system: Sonic hedgehog protein (Shh); experiment: Sonic hedgehog microarray binding compounds – biochemical, small-molecule microarray, 635/667 nm fluorescence, primary screen (AID 1151); conditions: 635 nm fluorescence, higher = more signal;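 also: Shh protein binding to compounds spotted on small-molecule microarray slides; score combines spot fluorescence intensity with signal-to-noise across triplicate slides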
[11] = optical density shifts of acrAB sulA E. coli – strain DRC41, OD650, 48 h, E. coli filamentation inducer project, primary screen (AID 1152); conditions: higher = more signal, called active from +8 up or from −8 down;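 also: E. coli MC1000 strain DRC41 lacking acrAB efflux pump and sulA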
[12] = probe aLefty1 binding on compound microarray – biochemical, small-molecule microarray, 635/667 nm fluorescence, primary screen (AID 1153); conditions: higher = more signal;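 also: score merges spot fluorescence with signal-to-noise ratio from the scanned slide images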
[13] = plasmodial surface anion channel blockers, osmotic lysis – cell-based, P. falciparum Indochina, OD700, 1 h, primary screen (AID 1154); conditions: P. falciparum Indochina infected RBC osmotic lysis, higher = more signal, called active from +8 up or from −8 down
[14] = plasmodial surface anion channel blockers, osmotic lysis – cell-based, P. falciparum Indochina, OD700, 2 h, primary screen (AID 1155);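 also: lysis reports solute entry through the parasite surface anion channel PSAC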; conditions: P. falciparum Indochina infected erythrocytes, higher = more signal, called active from +8 up or from −8 down
[15] = changes in parasitized red cell lysis, either direction – P. falciparum Indochina, OD700, 3 h, PSAC antagonist project, primary screen (AID 1156); conditions: P. falciparum-infected erythrocytes, osmotic lysis, higher = more signal, called active from +8 up or from −8 down
[16] = plasmodial surface anion channel blockers, osmotic lysis – cell-based, P. falciparum Indochina, OD700, 18 h, primary screen (AID 1157); conditions: P. falciparum Indochina infected erythrocytes, osmotic lysis OD700, 18 h; higher = more signal, called active from +8 up or from −8 down
[17] = S6 kinase pathway phospho-S6 level changes – cell-based, A549, cytoblot, luminescence, serum-stimulated, primary screen (AID 1158); conditions: 5 h, higher = more signal;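 also: serum-stimulated A549 lung adenocarcinoma cells; signal is phosphorylated S6 detected by cytoblot immunostaining with HRP secondary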
[18] = molecular target: NADPH oxidase 2 (Homo sapiens) (UniProt P04839); experiment: compounds shifting NOX2 Amplex Red fluorescence – cell-based, HEK293-NOX2, PMA-stimulated, NOX inhibitor project, primary screen (AID 1159); conditions: 45 min, higher = more signal, called active from +8 up or from −8 down; also: test concentration not given here
[19] = molecular target: NADPH oxidase 4 (Homo sapiens) (UniProt Q9NPH5); experiment: compounds shifting NOX4 Amplex Red fluorescence – cell-based, HEK293-NOX4, tetracycline-induced, NOX inhibitor project, primary screen (AID 1160); conditions: HEK293-NOX4, Amplex Red H2O2 fluorescence, 45 min; higher = more signal, called active from +8 up or from −8 down
[20] = molecular target: NADPH oxidase 5 (Homo sapiens) (UniProt Q96PH1); experiment: compounds shifting NOX5 Amplex Red fluorescence – cell-based, HEK293-NOX5, NOX inhibitor project, primary screen (AID 1161); conditions: HEK293-NOX5, ionomycin, 45 min, higher = more signal
Sequence of NADPH oxidase 5 (Homo sapiens) (Q96PH1 whole entry, looked up): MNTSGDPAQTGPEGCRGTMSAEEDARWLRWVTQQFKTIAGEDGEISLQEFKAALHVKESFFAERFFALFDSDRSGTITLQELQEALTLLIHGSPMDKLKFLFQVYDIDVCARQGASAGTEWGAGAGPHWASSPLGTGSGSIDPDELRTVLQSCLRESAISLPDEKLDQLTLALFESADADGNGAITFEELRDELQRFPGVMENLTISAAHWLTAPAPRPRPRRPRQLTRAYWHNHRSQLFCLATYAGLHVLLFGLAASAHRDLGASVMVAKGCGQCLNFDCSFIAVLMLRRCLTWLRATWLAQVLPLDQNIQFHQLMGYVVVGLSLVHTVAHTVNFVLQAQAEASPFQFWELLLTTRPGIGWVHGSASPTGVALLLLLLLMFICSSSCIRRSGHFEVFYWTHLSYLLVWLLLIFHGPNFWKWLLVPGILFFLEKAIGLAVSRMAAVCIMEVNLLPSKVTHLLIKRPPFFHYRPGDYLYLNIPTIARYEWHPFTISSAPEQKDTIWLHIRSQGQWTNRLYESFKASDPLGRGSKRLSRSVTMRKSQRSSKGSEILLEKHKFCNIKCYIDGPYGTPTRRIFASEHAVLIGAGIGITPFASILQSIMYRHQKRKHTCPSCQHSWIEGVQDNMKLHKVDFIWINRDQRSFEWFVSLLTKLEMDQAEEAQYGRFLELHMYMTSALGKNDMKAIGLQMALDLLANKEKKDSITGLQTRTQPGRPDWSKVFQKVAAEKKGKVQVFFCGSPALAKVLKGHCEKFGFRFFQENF

Sequence of Torsin-1A (Homo sapiens) (O14656 whole entry, looked up): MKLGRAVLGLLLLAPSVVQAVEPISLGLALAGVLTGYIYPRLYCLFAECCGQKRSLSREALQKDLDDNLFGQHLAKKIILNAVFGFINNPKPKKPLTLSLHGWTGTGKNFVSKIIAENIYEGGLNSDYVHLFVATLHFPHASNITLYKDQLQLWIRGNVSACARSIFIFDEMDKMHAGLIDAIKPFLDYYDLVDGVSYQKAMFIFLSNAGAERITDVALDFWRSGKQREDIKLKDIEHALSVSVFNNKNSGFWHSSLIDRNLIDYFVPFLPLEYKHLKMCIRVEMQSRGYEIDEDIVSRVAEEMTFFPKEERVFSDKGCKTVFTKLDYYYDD
Sequence of NADPH oxidase 4 (Homo sapiens) (Q9NPH5 whole entry, looked up): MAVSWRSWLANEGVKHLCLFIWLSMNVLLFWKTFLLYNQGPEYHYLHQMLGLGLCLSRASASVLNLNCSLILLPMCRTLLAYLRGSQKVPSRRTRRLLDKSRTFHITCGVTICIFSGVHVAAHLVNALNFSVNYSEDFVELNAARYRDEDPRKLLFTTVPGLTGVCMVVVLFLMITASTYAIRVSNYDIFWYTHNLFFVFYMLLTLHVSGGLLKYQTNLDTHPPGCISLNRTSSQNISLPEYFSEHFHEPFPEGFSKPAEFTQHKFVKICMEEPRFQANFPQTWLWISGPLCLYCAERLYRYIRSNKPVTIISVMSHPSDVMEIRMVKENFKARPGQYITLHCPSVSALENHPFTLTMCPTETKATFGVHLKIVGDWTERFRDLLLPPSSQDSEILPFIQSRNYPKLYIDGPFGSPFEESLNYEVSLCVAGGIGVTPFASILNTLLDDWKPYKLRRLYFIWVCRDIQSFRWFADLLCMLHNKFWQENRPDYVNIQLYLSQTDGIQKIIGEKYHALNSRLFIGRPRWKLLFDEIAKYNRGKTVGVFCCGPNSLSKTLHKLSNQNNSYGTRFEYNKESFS
Sequence of NADPH oxidase 2 (Homo sapiens) (P04839 whole entry, looked up): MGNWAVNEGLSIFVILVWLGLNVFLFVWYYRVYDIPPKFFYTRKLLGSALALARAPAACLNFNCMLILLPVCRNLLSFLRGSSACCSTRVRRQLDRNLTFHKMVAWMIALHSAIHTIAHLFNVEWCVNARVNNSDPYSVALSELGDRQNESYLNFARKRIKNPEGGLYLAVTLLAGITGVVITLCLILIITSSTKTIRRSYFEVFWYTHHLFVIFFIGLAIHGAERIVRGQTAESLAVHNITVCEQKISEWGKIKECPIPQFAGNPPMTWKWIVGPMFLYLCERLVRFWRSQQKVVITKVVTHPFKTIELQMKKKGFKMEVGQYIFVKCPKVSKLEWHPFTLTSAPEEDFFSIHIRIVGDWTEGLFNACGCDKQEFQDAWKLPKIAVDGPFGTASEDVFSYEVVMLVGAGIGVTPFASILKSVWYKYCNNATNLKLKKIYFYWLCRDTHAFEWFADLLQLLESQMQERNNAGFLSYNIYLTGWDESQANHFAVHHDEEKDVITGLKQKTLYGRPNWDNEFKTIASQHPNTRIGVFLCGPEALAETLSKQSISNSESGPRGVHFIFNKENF
Sequence of Streptavidin (Streptomyces avidinii) (P22629 whole entry, looked up): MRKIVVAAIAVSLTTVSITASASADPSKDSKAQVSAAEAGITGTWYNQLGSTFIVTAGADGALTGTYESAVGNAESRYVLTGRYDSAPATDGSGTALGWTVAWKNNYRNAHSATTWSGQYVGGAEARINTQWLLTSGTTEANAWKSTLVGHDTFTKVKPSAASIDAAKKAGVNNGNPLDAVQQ

Structure (SMILES) | composite z-score [1] | z-score [2] | z-score [3] | z-score [4] | z-score [5] | composite z-score [6] | composite z-score [7] | composite z-score (Torsin-1A (Homo sapiens) [8]) | composite z-score (Torsin-1A (Homo sapiens) [9]) | composite z-score [10] | z-score [11] | composite z-score [12] | z-score [13] | z-score [14] | z-score [15] | z-score [16] | z-score [17] | z-score [18] | z-score [19] | z-score [20]
CC(CO)N1C(=O)[C@@H]2C3C(=O)OCCC=C[C@H]3OC23C=CCN(CCN2CCOCC2)C(=O)[C@@H]13 (stereo not given in full) | -0.0538 and 0.351 | -0.0826 (inactive) and 0.0065 (inactive) | 0.129 (inactive) and 0.971 (inactive) | 0.317 (inactive) and -0.492 (inactive) | 0.643 (inactive) and 0.22 (inactive) | -0.0427 and 1.12 | -0.0719 and 0.0053 | -0.674 and 0.148 | -0.198 and 0.276 | 0.521 and 0.746 | -0.671 (inactive) and -0.55 (inactive) | -0.181 and 0.476 | 0.0695 (inactive) and 6.53 (inactive) | 0.573 (inactive) and 1.15 (inactive) | 0.727 (inactive) and 0.906 (inactive) | 0.138 (inactive) and 0.21 (inactive) | -0.38 and -0.0957 | 1.08 (inactive) and 1 (inactive) | 0.376 (inactive) and 0.0486 (inactive) | 1.25 and 2.04
C#CCCCON=C1C[C@@H](O)[C@@H](O)[C@@H]2[C@@H]3C(=O)N(C4CCCCC4)C(=O)[C@@H]3CC[C@H]12 | -0.176 | -0.379 (inactive) | 0.353 (inactive) | -0.474 (inactive) | -0.236 (inactive) | 1.03 | -0.101 | 1.06 | 0.0924 | -0.105 | 0.747 (inactive) | -0.147 | 0.869 (inactive) | -0.68 (inactive) | 0.403 (inactive) | -0.113 (inactive) | -0.126 | -1.26 (inactive) | -0.426 (inactive) | -2.7
C=C[C@H](C)[C@H](O)c1ccc(O)c2ccccc12 | -0.455 and 0.247 | -1.69 (inactive) and 0.651 (inactive) | -0.143 (inactive) and -0.287 (inactive) | 0.833 (inactive) and 1.94 (inactive) | 1.13 (inactive) and -0.456 (inactive) | -0.663 and -0.935 | -0.206 and -0.182 | -1.49 and -0.75 | -0.0641 and 0.204 | 0.153 and 1.7 | 2.14 (inactive) and 2.25 (inactive) | -0.31 and -0.201 | 0.656 (inactive) and 0.845 (inactive) | -0.627 (inactive) and -0.531 (inactive) | -0.984 (inactive) and -0.529 (inactive) | -0.408 (inactive) and -1.21 (inactive) | 1.13 and 0.885 | -5.4 (inactive) and -5.09 (inactive) | -0.841 (inactive) and -0.878 (inactive) | 0.582 and 1.17
COC(=O)CC=C[C@@H](C)[C@@H](CO)NS(=O)(=O)c1ccc(C)cc1 | 0.234 and 0.125 | 0.577 (inactive) and -0.18 (inactive) | 0.773 (inactive) and -0.379 (inactive) | 1.1 (inactive) and 0.288 (inactive) | -0.196 (inactive) and -0.693 (inactive) | -0.183 and 0.469 | -0.05 and 0.0248 | 0.448 and 0.478 | 0.32 and 1.08 | 0.759 and 1.44 | -0.242 (inactive) and 0.0668 (inactive) | -0.0971 and -0.148 | -0.577 (inactive) and 5.54 (inactive) | -0.08 (inactive) and 1.47 (inactive) | 0.245 (inactive) and 0.644 (inactive) | -0.145 (inactive) and 1.05 (inactive) | -0.244 and 0.392 | -0.132 (inactive) and 0.154 (inactive) | -0.00804 (inactive) and 0.453 (inactive) | -0.00181 and 0.301
Cc1ccc(S(=O)(=O)N[C@H]2COC(=O)[C@@H](Cc3ccccc3)NC(=O)[C@@H](C)COC(=O)CC=C[C@@H]2C)cc1 | 0.089 and 0.0949 | 0.0143 (inactive) and -1.15 (inactive) | -0.166 (inactive) and -1.8 (inactive) | -0.746 (inactive) and 0.834 (inactive) | -0.899 (inactive) and -0.0204 (inactive) | -0.236 and -0.154 | -0.234 and -0.158 | 0.143 and 0.354 | 0.254 and 0.289 | 1.07 and 1.29 | -0.193 (inactive) and 0.569 (inactive) | -0.232 and -0.0645 | 0.649 (inactive) and 1.51 (inactive) | 0.237 (inactive) and 0.491 (inactive) | 0.377 (inactive) and 1.9 (inactive) | 0.252 (inactive) and 0.148 (inactive) | 0.0356 and 0.201 | -0.34 (inactive) and 0.252 (inactive) | -0.302 (inactive) and -0.127 (inactive) | 0.189 and 0.00698
